In PubChem BioAssay (EPA / NIEHS):
Inconclusive results are not listed. The source made the active and inactive calls. How the source made its calls, unless noted: active means hit-call score of the fitted dose curve at least 0.9, where 1 is the maximum; inactive means score below 0.9.

Legend:
[1] = CCTE_Shafer_MEA_acute_AB: CCTE's Alamar Blue Assay for Cytotoxicity in the Neural Acute Assay, Shafer Lab (AID 2284069; active means hit-call score of the fitted dose curve at least 0.9, where 1 is the maximum;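 further: active compounds lower the viability signal compared with DMSO wells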)
Method in brief: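 Resazurin reduction (CellTiter Blue, 1:6 in fresh medium) read at ex 544/em 590 nm marks viability loss relative to DMSO. Cells: primary rat cortical neuron networks on microelectrode arrays, treated after baseline recording at 13 or 15 days in vitro.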

DIO2 (gene 1734) = experiment: CCTE_GLTED_hDIO2: CCTE's human Deiodinase 2 (DIO2) Inhibition Assay, Great Lakes Toxicology and Ecology Division (GLTED) Lab (AID 2284050; active means hit-call score of the fitted dose curve at least 0.9, where 1 is the maximum)
Method in brief: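 Cell-free human DIO2 enzyme was incubated with test chemical for 3 h; iodide liberated from substrate was then quantified by the Sandell-Kolthoff reaction (absorbance), run in triplicate. Loss of signal versus DMSO baseline indicated inhibition.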

DIO3 (gene 1735) = experiment: CCTE_GLTED_hDIO3: CCTE's human Deiodinase 3 (DIO3) Inhibition Assay, Great Lakes Toxicology and Ecology Division (GLTED) Lab (AID 2284055; active means hit-call score of the fitted dose curve at least 0.9, where 1 is the maximum;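 further: potency is for inhibition seen as loss of released iodide signal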)
Method in brief: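 Cell-free assay with human DIO3 enzyme produced by adenovirus expression; enzyme incubated with test chemical for 3 hours. Liberated iodide then measured by Sandell-Kolthoff absorbance; loss of signal versus DMSO baseline indicates inhibition, run in triplicate.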

[2] = CCTE_Shafer_MEA_acute_LDH: CCTE's Lactate Dehydrogenase Assay for Cytotoxicity in the Neural Acute Assay, Shafer Lab (AID 2284086; active means hit-call score of the fitted dose curve at least 0.9, where 1 is the maximum;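 further: active means LDH release rises above DMSO vehicle level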)
Method in brief: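 Primary rat cortical neurons on 48-well MEA plates, treated on day 13 or 15 post-plating. After the 40-min recording with compound, medium LDH release was read by absorbance at 490 nm. Gain of signal was fitted against DMSO negative control.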

[3] = CCTE_Shafer_MEA_dev_burst_rate: CCTE's Neural Network Formation Assay for Burst Rate, Shafer Lab (AID 2284042)
Method in brief: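 Exposure ran continuously over 12 days of network development in rat cortical cultures, with compound refreshed during full media changes on DIV 5 and 9. Single-electrode bursts per recording time, well-mean over active electrodes, trapezoidal AUC across days 5–12, fitted downward relative to DMSO.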

[4] = CCTE_Shafer_MEA_dev_bursting_electrodes_number: CCTE's Neural Network Formation Assay for Number of Bursting Electrodes, Shafer Lab (AID 2284043; active means hit-call score of the fitted dose curve at least 0.9, where 1 is the maximum)
Method in brief: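 Read-out is the per-well number of electrodes bursting at least once every 2 minutes, recorded on days 5, 7, 9 and 12 and collapsed by trapezoidal area under the curve. Cultures were primary rat cortical neurons on MEA plates, treated continuously from plating.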

[5] = CCTE_Shafer_MEA_dev_per_burst_interspike_interval: CCTE's Neural Network Formation Assay for Burst Interspike Interval, Shafer Lab (AID 2284044);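 further: mean spike spacing inside bursts as AUC over recordings on days 5 7 9 12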
Method in brief: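 Primary rat cortical neurons on 48-well MEA plates, exposed from day 0 through day 12, treatment renewed at DIV 5 and 9. Within-burst interspike interval recorded days 5, 7, 9, 12, well-averaged, summarised as AUC; negative fit versus DMSO.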

[6] = CCTE_Shafer_MEA_dev_burst_duration_mean: CCTE's Neural Network Formation Assay for Mean Burst Duration, Shafer Lab (AID 2284045);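 on AC50: curve fitted for loss meaning shorter burst duration than DMSO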
Method in brief: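 Read-out: average first-to-last-spike interval within single-electrode bursts, averaged over bursting electrodes per well, then summarised as area under the curve across days 5, 7, 9 and 12. Developing rat cortical networks were exposed from day 0.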

[7] = CCTE_Shafer_MEA_dev_interburst_interval_mean: CCTE's Neural Network Formation Assay for Mean Interburst Interval, Shafer Lab (AID 2284046);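 further: well-mean interburst interval of bursting electrodes as AUC over four recording days; curve fitted for decrease in interburst interval relative to DMSO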
Method in brief: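 Primary rat cortical neurons on PEI-coated 48-well MEA plates (laminin added with cells at plating) (16 electrodes/well), exposed from plating day 0 with renewal at DIV 5 and 9. Mean inter-burst interval averaged over bursting electrodes, AUC across days 5, 7, 9, 12; DMSO baseline.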

[8] = CCTE_Shafer_MEA_dev_inter_network_spike_interval_mean: CCTE's Neural Network Formation Assay for Mean Inter-network Spike Interval, Shafer Lab (AID 2284047)
Method in brief: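 Mean time between consecutive network-spike peaks, recorded extracellularly (adaptive spike detection) on DIV 5, 7, 9 and 12, summarized as trapezoidal AUC. Rat cortical cultures on MEAs dosed continuously days 0–12, re-dosed at feeds; loss-of-signal fit relative to DMSO.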

[9] = CCTE_Shafer_MEA_dev_network_spike_number: CCTE's Neural Network Formation Assay for Number of Network Spikes, Shafer Lab (AID 2284048);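 further: synchronized bursts across electrodes counted on days 5 7 9 12 and integrated as AUC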
Method in brief: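 Developing networks of primary rat cortical neurons are treated over 12 days starting at plating, with media and compound fully replaced on DIV 5 and 9. Network spike counts from four recording days are integrated as trapezoidal AUC.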

[10] = CCTE_Shafer_MEA_dev_network_spike_peak: CCTE's Neural Network Formation Assay for Mean Number of Electrodes in Network Spike, Shafer Lab (AID 2284049)
Method in brief: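 Rat cortical primary culture, 1.5 x 10^5 cells/well, 48-well MEA (16 electrodes/well). Dosing day 0 through DIV 12, full media/compound exchange DIV 5, 9. AxIS adaptive spike detection; AUC over days 5/7/9/12; loss-of-signal vs DMSO.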

[11] = CCTE_Shafer_MEA_dev_spike_duration_mean: CCTE's Neural Network Formation Assay for Mean Spike Duration, Shafer Lab (AID 2284051);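 further: mean network spike duration pooled as area under curve over DIV 5 to 12 recordings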
Method in brief: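 Spontaneous activity was recorded on days 5, 7, 9 and 12 from rat cortical cultures grown on microelectrode arrays and dosed continuously from day 0, with media and compound renewed after the DIV 5 and 9 recordings. Network-spike duration was collapsed by area under the curve.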

[12] = CCTE_Shafer_MEA_dev_network_spike_duration_std: CCTE's Neural Network Formation Assay for Standard Deviation of Network Spike Duration, Shafer Lab (AID 2284052);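 further: hits are decreases in network spike duration SD versus DMSO vehicle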
Method in brief: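 Network spike duration variability was collapsed across recordings on days 5, 7, 9 and 12 by trapezoidal area-under-curve and fitted downward against DMSO. Cultures were rat cortical neurons on PEI-coated MEA plates, dosed continuously from plating, refed with compound DIV 5/9.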

[13] = CCTE_Shafer_MEA_dev_per_network_spike_spike_number_mean: CCTE's Neural Network Formation Assay for Mean Number of Spikes in a Network Spike, Shafer Lab (AID 2284053)
Method in brief: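 Mean spike count within each network spike, taken in a 0.05 s window at its peak, was recorded on days 5, 7, 9 and 12 and integrated as trapezoidal area under the curve. Rat cortical cultures on MEA plates received continuous compound from day 0, refreshed at medium changes on DIV 5 and 9.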

[14] = CCTE_Shafer_MEA_dev_per_network_spike_spike_percent: CCTE's Neural Network Formation Assay for Percent of Spikes in a Network Spike, Shafer Lab (AID 2284054)
Method in brief: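 Rat primary cortical cultures, 1.5 x 10^5 cells/well on MEA. Continuous compound exposure d0–12, medium/compound renewed DIV 5, 9. Network-spike spike % (0.05 s peak window), AUC over 4 recordings, DMSO baseline.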

[15] = CCTE_Shafer_MEA_dev_AB: CCTE's Alamar Blue Assay for Cytotoxicity in the Neural Network Formation Assay, Shafer Lab (AID 2284083; active means hit-call score of the fitted dose curve at least 0.9, where 1 is the maximum;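 further: resazurin reduction fluorescence as viability of cultured neurons; twelve days of exposure from plating with re-dosing on DIV 5 and 9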)
Method in brief: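 Resazurin fluorescence, relative to DMSO, gauges viability after twelve days of exposure that began at plating of rat cortical neurons (1.5 x 10^5 cells/well, 48-well MEA); treatment renewed with full medium exchange on DIV 5 and 9.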

[16] = CCTE_Shafer_MEA_dev_LDH: CCTE's Lactate Dehydrogenase Assay for Cytotoxicity in the Neural Network Formation Assay, Shafer Lab (AID 2284068; active means hit-call score of the fitted dose curve at least 0.9, where 1 is the maximum;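 further: exposure for twelve days from plating with re-dosing on DIV 5 and 9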)
Method in brief: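 Primary rat cortical neurons were cultured on PEI-coated MEA plates and exposed from plating through day 12, with compound renewed at medium changes on DIV 5 and 9. LDH activity was read spectrophotometrically; loss of signal versus DMSO indicates reduced viability.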

Measured: AC50

CCCCCOC(=O)c1ccccc1C(=O)OCCCCC
inactive: [1]

CCCCCCCCn1sccc1=O
inactive: [1] | [2]
active: DIO2 (gene 1734) 8.47 µM | DIO3 (gene 1735) 17.5 µM

O=[N+]([O-])C(Br)(CO)CO
active: [1] 26.9 µM

O=P(OCCCl)(OCCCl)OCCCl
not listed: DIO2 (gene 1734) | DIO3 (gene 1735) | [16]
inactive: all other assays above

O=Cc1ccco1
inactive: [1] | [2]

Oc1ccc2ccc3cccc4ccc1c2c34
active: DIO2 (gene 1734) 100 µM | DIO3 (gene 1735) 61.4 µM

Cc1cc(N=Nc2ccccc2C)ccc1N
inactive: [1] | [2]

O=C(Oc1ccc(Br)cc1)N1CCN2CCC1CC2
inactive: [2]

[O-][Cl+]O
active: [6] 15 µM
not listed: [1] | DIO2 (gene 1734) | DIO3 (gene 1735) | [2] | [4]
inactive: all other assays above
